# HEK cytotox – cytotoxic compounds in HEK 293 cells. HEK 293 viability, ATP luminescence (CellTiter-Glo), 48-72 h. Potency, µM (top dose mostly 115 µM), inactives show at the top dose activity change, negative = cytotoxicity, actives largely listed as inhibitors. 94,000 compounds, 6.6% hits; also: nearly all actives have a fitted effect of over 60% in size
#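 Luminescence from cellular ATP, measured with CellTiter-Glo, indicates HEK 293 viability. Cells plated at 250 cells/well are treated with compound for 48 or 72 hr at 37 degree Celsius before reagent addition.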
# 3T3 cytotox – NIH 3T3 cell cytotoxicity | NIH 3T3 viability, CellTiter-Glo ATP luminescence, 48-72 h | Potency, µM (series often up to 96.7 µM), for the others: top-dose activity change, negative = cytotoxicity, usual class: inhibitors | 94,000 compounds, 4.3% hits | AID 1345082; also: nearly all actives have a fitted effect of over 55% in size
#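 Cells were seeded at 400 per well, treated with pin-transferred compound, and kept 48 or 72 hr at 37 °C before CellTiter-Glo addition and luminescence imaging of cellular ATP.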
# GPT2 inh – GPT2 alanine aminotransferase inhibition. Q8TD30. Recombinant GPT2, coupled pyruvate oxidase/HRP Amplex Red fluorescence. Potency, µM (highest dose often 57.7 µM), without a hit: top-dose activity change, negative = inhibition, hits mostly inhibitors. 100,000 compounds, 0.25% hits; also: nearly all actives have a fitted effect of over 60% in size
#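 GPT2 10ng/uL, a-KG 250uM, L-Ala 2mM, HEPES pH7.5 + 0.0001% Tween; 30 min RT. Then Amplex mix (PO/HRP/ThPP), 30 min RT dark, fluorescence. AOA 50uM used as positive control.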
# NPR1 antag – blocks ANP-stimulated signaling of human Npr1 receptor | Potency, µM (doses to about 46.3 µM), for the others: at the highest dose activity change, negative = inhibition, most hits filed as inhibitors | 76,000 compounds, 1.6% hits | P16066 | AID 1347048 | HEK293 hNpr1 GloSensor cGMP, ANP-stimulated luminescence; calls by dose curve; also: nearly all actives have a fitted effect of over 60% in size
#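 Compound pre-incubated 30 min at room temperature on GloSensor-loaded HEK293 cells stably carrying hNpr1 and the pGS-40F cGMP biosensor. Stimulation uses hNppA at 0.1 nM final; luminescence is taken at baseline and 20 min post-agonist.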
# FLuc inh – inhibitors of firefly (Photinus pyralis) luciferase; P08659; purified P. pyralis luciferase, luminescence, biochemical; Potency, µM (titrated, usually from 115 µM), most hits filed as inhibitors; 76,000 compounds, 2.5% hits; AID 1347043; also: nearly all actives have a fitted effect of over 65% in size
# Target sequence (P08659 whole entry, looked up): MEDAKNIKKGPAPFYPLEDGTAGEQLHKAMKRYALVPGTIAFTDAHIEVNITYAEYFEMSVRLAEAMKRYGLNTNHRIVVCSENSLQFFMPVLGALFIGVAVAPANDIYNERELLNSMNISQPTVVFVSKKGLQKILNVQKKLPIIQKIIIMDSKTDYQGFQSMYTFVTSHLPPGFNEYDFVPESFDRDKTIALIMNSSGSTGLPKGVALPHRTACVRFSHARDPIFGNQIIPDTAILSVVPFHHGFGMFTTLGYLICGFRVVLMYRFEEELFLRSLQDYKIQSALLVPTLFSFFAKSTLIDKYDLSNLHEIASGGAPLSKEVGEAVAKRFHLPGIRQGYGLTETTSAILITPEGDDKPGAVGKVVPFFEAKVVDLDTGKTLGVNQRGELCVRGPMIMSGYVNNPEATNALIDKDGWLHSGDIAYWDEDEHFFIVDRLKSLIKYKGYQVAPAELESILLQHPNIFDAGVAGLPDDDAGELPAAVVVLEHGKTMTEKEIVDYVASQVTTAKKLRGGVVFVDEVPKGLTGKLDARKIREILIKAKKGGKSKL
#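 Biochemical qHTS: compound (6-point titration) added to 10uM D-luciferin plus 10uM ATP in Tris acetate pH 7.5 buffer with Mg, Tween-20 and BSA, then purified enzyme at 10nM; light output imaged.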
# Active calls of the source: *; i = inactive; ? = inconclusive; · = no result given; ! = a repeat was not active; [ ] = dose if it differs, or a comment. Compounds with a hit are over-represented: about 10% of the library has one in this group of screens. Unless noted, calls follow the shape of the dose curve; as a rule, active = well fitted curve in the direction sought with a large enough effect; inconclusive = small, poorly fitted or top-dose-only effect, or another doubt; inactive = no such curve, though single readings can be large; an effect the other way counts as inactive or inconclusive. % is scaled to controls: 0 for no effect and ±100 for the full control effect; potency is read from the fitted curve at half-maximal effect.
SMILES,HEK cytotox,3T3 cytotox,GPT2 inh,NPR1 antag,FLuc inh
COCCN1C(=O)[C@@H]2C[C@@H](CN2Cc2cnc3ccccc3c2)Oc2ccccc21,?,100µM*,1%[88.5 µM],-2%[70.6 µM],i
CCC(CC)NC(=O)CCC1CCN(C(=O)c2ccc(C)cc2)CC1,-11%,-6%,i,-13%,40µM*
Cc1csc(Nc2ccc3c(n2)CN(CCOc2ccccc2)C(=O)CO3)n1,?,?,?,-3%[70.6 µM],i
CCN1CCN(CCNC(=O)c2cc(-c3ccc(Cl)cc3)cn2C)CC1,25µM*,?,i,-1%,i
COc1cccc(N2CCN(C(=O)c3ccc4c(c3)N(C)C3CCCCCN3C4=O)CC2)c1 (centres undefined),50µM*,-27%,i,1%,i
OCC1CN(c2ncccn2)CC12CCN(Cc1ccsc1)CC2 (centres undefined),-10%,1%,4%,2%,i
CC1CCN(C(=O)c2cc3n(n2)CC(c2ccc(Cl)cc2)OC3)CC1 (centres undefined),?,40µM*,i,?,i
COc1cccc(-c2ncc3c(n2)OCCN(CC2CC2)C3=O)c1OC,-27%[172 µM],89µM*,-9%[88.5 µM],3%[70.6 µM],i
COc1ccc(CN2CCCn3nc(C)c(-c4ccccc4C(C)C)c32)cc1O,63µM*,35µM*,i,?,i
Cc1ccc(-n2c(C3CCN(C(=O)c4ccc(C)nc4)CC3)n[nH]c2=O)cc1,2%,25µM*,i,3%,i
COc1ccc(-c2[nH]ncc2C(=O)N2CC[C@H](CO)[C@H](NC(=O)C3CC3)C2)cc1,1%,-15%,0%,3%,?
CN(C(=O)Nc1ccc(Cl)cc1)C1CCc2ccccc21 (centres undefined),?,-28%[138 µM],4%[88.5 µM],-11%[70.6 µM],i
O=[S+]([O-])(c1ccccc1)N1CCN(Cc2ccccc2-c2cccnc2)CC1,35µM*,?,2%,·,·
COC(=O)CNC(=O)c1nc(C(C)(C)C)c2cnccn12,2%[172 µM],-11%[138 µM],i,·,·
c1coc(-c2nc3ccncc3[nH]2)c1,?,?,32µM*!,10%[70.6 µM],?
O=S(=O)(NC1CCN(c2cc(N3CCOCC3)cnn2)C1)c1ccccc1 (centres undefined),-17%,-15%,1%,·,·
Clc1ccccc1CNC1(Cc2cc(-c3ccccc3)on2)COC1,112µM*,?,0%[88.5 µM],-14%[70.6 µM],i
N#Cc1cccc(CN2C[C@@H](CO)[C@H](NC(=O)c3ccccc3)C2)c1,?,5µM*,i,-2%,i
COc1ccc(C(=O)N[C@@H]2C=C[C@@H](c3c(C)nn(-c4ccc(C)c(Cl)c4)c3C)C2)cc1,?,?,5%,?,32µM*
CC(C)c1nc2c(c(-c3ccc(O)cc3)n1)CN(Cc1ccc(N(C)C)cc1)CC2,79µM*,-29%,i,8%,i
CCOC(=O)C1CCN(C(=O)c2ccc3nc(-c4ccnc(Cl)c4)oc3c2)CC1,100µM*,100µM*,i,·,·
O=C(NC1CCCCC1)N1CCC(c2nc(C3CCOCC3)no2)CC1,-8%,-14%,0%,12%,i
O=c1[nH]c(N2CCOCC2)nc2c1CCN(Cc1ccc(C(F)(F)F)cc1)CC2,?,-23%,i,10%,i
CCCN1CCc2nc(C(=O)Nc3nc(C)cs3)oc2CC1,?,-23%[138 µM],-3%[88.5 µM],-2%[70.6 µM],20µM*
COc1ccc(CCNC(=O)c2ccc3nnc(-c4cccnc4)n3c2)cc1,-8%,-6%,i,·,·
SMILES,HEK cytotox,3T3 cytotox,GPT2 inh,NPR1 antag,FLuc inh
C=C(CO)C12OC1C1(C)C(=CC2=O)C(O)C(O)CC1C (centres undefined),·,·,4%,·,·
CNC(=O)CCn1ncc2cc(OCc3ccccc3-c3cc(F)ccc3OC)ccc21,79µM*,?,-8%[88.5 µM],-19%[70.6 µM],40µM*
CCN1C(=O)C2CC3(CCN(Cc4ccc5[nH]ccc5c4)CC3)CN2C1=O (centres undefined),-2%,-2%,-5%,4%,i
O=C(NC1CCCN(c2ccc3nnc(-c4ccccc4)n3n2)C1)c1ccc(F)cc1 (centres undefined),i,-26%,·,·,·
Cc1ccc(CNC(=O)CCc2nc(C3CCCN3S(C)(=O)=O)no2)o1 (centres undefined),i,-17%,1%,·,·
Cc1ccc(C2Cn3nnc(C(=O)N4CCC(C(=O)NCc5ccccc5Cl)CC4)c3CO2)cc1 (centres undefined),2%,i,i,4%,?
O=C(C1CCN(S(=O)(=O)c2cccc(C(F)(F)F)c2)CC1)N1CCC(c2ccccc2)CC1,22µM*,?,-6%,·,·
CC(C)N1C[C@H](O)C[C@H]1c1nnc2n1CCN(C(=O)CCc1ccccc1)CC2,-3%,-11%,i,-1%,i
O=C1CCCCCN1C1CCN(Cc2ccccc2C(F)(F)F)CC1,79µM*,?,i,-7%[70.6 µM],i
CC(=O)Nc1cccc(-c2cnc3n[nH]c(-c4ccccc4C)c3n2)c1,71µM*,45µM*,-4%[88.5 µM],-23%[70.6 µM],i
COc1ccc(-c2ccc(C(=O)NC3CCCC3)cc2)nn1,?,-17%[138 µM],·,·,·
COc1ccccc1-c1nc(C(=O)N2CCC(C#N)CC2)n2ccccc12,-12%,-15%,i,-1%,i
CN(C)c1ccc(CN2CCC3(CC2)CC(=O)c2ccccc2O3)cc1,-7%,-6%,i,13%,i
CC(C)CCN1CCc2nc(N3CCc4ccccc4C3)[nH]c(=O)c2CC1,-4%,i,-5%,0%,i
CCOc1ccc(C(=O)N2CCN(c3cc(-c4ccc(OC)cc4)[nH]n3)CC2)cc1,?,?,i,-23%,i
CN(C)Cc1cc(C[C@@H]2C[C@H](NCc3ccc(F)cc3)C2(C)C)no1,?,?,4%[88.5 µM],6%[70.6 µM],i
O=C1CCC(CNS(=O)(=O)Cc2ccccc2F)CCN1Cc1ccccc1 (centres undefined),i,-25%,0%,·,·
COc1nc2nc(CCc3ccccc3)n(C)c2cc1-c1cccc(CO)c1,?,?,-4%[88.5 µM],-2%[70.6 µM],71µM*
